The values that follow come from the OligoGym collection.
Further: reference of the scale not given here.

The target in the first test is HEPH. The test is described as follows: pooled miR-30 sensor sort-seq; sequence = guide strand. Particulars: shRNA.
For the sequence TATGTCACTGTCCAGAGGCTGG, the sensor-assay potency score (higher = more potent) was -1.3.
TTGCGTCGTAGCTTTCTCTGTC: the sensor-assay potency score (higher = more potent) worked out at 0.593.
Regarding AATGTAACCATAACTGTCCTTC, the sensor-assay potency score (higher = more potent) is -0.181.

Another test addresses HERC1. Described as above. Particulars: shRNA.
Sequence TTTCTGTAGTGAACATAGCAGT showed a sensor-assay potency score (higher = more potent) of -0.617.
Still for that read-out and setting: the value for TATTCATGTAAAACTGTCCTTT was -0.17; that for TTCATAGGCATACTGCTCCTGA was -0.419; that for TAGTTGTCCATGTCGATTGAGC was -0.739.
The sequence TTATGTTCTTATAACATCTATG showed a sensor-assay potency score (higher = more potent) of -0.965.
Regarding TAACAGACACATCCTTTCGATA, the sensor-assay potency score (higher = more potent) was -0.966.
TTGTCCATGTCGATTGAGCGGC: the sensor-assay potency score (higher = more potent) was -0.831.
On the same count and under the same terms, the value for TAGTGGTTGAGAAACATTCTAA was -0.582; that for TTCTCCAACCAGCTTAACCTTC was -1.11.
Still for that read-out and setting: in the case of TTCTGCACTAGTCACATTGGTC it was -0.675.
In turn, TATTGTAACCCACTTCTGCGGT gave a sensor-assay potency score (higher = more potent) of -0.596.
Same read-out and setting: in the case of TAACAGAATGGACATCTGCTGA it was -0.647.

The target of another test is HERC3. The test is described as above. The following applies: shRNA.
With TACATTGAGTAACTTCTTGTAG, the sensor-assay potency score (higher = more potent) was 0.402.
The same measure, in the same setting: in the case of TATCTGAACAACACCATTGATT it was -0.697; in that of TACTTTGCCACCACACACCTTT, 0.0362.
The same measure, in the same setting: the value for TTTACATTGAGTAACTTCTTGT was -0.154; that for ATAATATCTGAACAACACCATT was -1.67; that for TTCAGCTTTTGTATTAACCTGG was 0.299.
As to TTGTGCTCTACAAAACACGTGT, the sensor-assay potency score (higher = more potent) was determined as 0.203.
Same read-out and setting: in the case of TTGAACTATATGCACACACATA it was -1.08.
Turning to TAACTTCTCAAATAACACCCTA, the sensor-assay potency score (higher = more potent) is -0.57.
In turn, TTATCTAGTACTTTGCTGGGGT yielded a sensor-assay potency score (higher = more potent) of 0.669.
On the same count and under the same terms, the value for TAGCTTTCTCGGCAGATCGTGA was -0.772.

The target of another test is HES7. The description is as above. Particulars: shRNA.
In turn, TTCCGGAGGTTCTGGTCCCGGG had a sensor-assay potency score (higher = more potent) of -1.41.
ATATAGACCACATCTCACCCGC showed a sensor-assay potency score (higher = more potent) of -0.0228.
In turn, TTTGGGGCGCAGATAGCCGTGC had a sensor-assay potency score (higher = more potent) of -0.737.
AAACCGGACAAGTAGCAGCTGG had a sensor-assay potency score (higher = more potent) of -0.705.
Same read-out and setting: in the case of TTGGGCGCCCCGTCTTGTCTGT it was -1.06; in that of TTTCTCCAGCTTCGGGTTCCGG, -1.22.
Turning to TTCGCTCCCTCAAGTAGCCCAC, the sensor-assay potency score (higher = more potent) was -0.598.
The sequence TATCTCCGCTTTCTCCAGCTTC showed a sensor-assay potency score (higher = more potent) of -1.2.
Turning to TCCGCTTTCTCCAGCTTCGGGT, the sensor-assay potency score (higher = more potent) is -1.29.
With AACCGGACAAGTAGCAGCTGGC, the sensor-assay potency score (higher = more potent) is -1.06.
The same measure, in the same setting: in the case of AAGCGAAGCAGGCACTCGCGGA it was -1.48; in that of AGCGGCTTGAGCATCTTGGGGC, -0.755.
